# Rows were chosen to be rich in hits. Some 19% of all compounds tested hit in one or more screens of this group.
# TDP1 cell CPT: growth inhibition of DT40 Tdp1-/-;hTDP1 cells with camptothecin (screen for TDP1 inhibitors); 420,000 tested, 12% active; chicken DT40 Tdp1-/-;hTDP1 cells + 20 nM CPT, ATP luminescence, 48 h; Potency, µM (titrated, usually from 46.2 µM), most hits filed as inhibitors; also: nearly all actives have a fitted effect of over 55% in size
#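 Cell growth measured by CellTiter-Glo luminescence after a minimum 48 h, 37 C compound exposure with 20 nM CPT in Tdp1-knockout DT40 cells stably expressing hTDP1, seeded 400/well; qHTS titration format.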
# IL1B secr inh: blocks inflammasome-driven IL-1 beta release. THP-1 LPS/ATP IL-1B secretion, AlphaLISA, 16 h; stronger effect = lower value. activity change, % at 57.5 µM. 360,000 tested, 4.7% active. AID 743279; in the data active = activity change below about -50%; inconclusive = mostly about -30% to -49%
#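 THP-1 cells pretreated 1 hr with compounds (up to 57.5 uM final), then stimulated with LPS (250 ng/mL final) plus ATP (1.25 mM final); secreted IL-1B measured by AlphaLISA after 16 hr, decreased signal indicating inhibition.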
# ELG1 repair inh: blocks ELG1-dependent DNA repair in HEK293T cells; HEK293T ELG1-luciferase reporter, luminescence, 16 h; DNA damage induced by 5-fluorouridine; Potency, µM (titrated, usually from 46.1 µM), hits mostly inhibitors; 330,000 tested, 2.3% active; AID 504467; also: nearly all actives have a fitted effect of over 55% in size
#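 Reporter activity after DNA damage by 5-fluorouridine is monitored. Compound-treated cells incubate 16 hr at 37 °C, then ONE-Glo is added for 30 min before luminescence reading.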
# HT1080 IDH1KD tx: kills HT-1080 cells with IDH1 knockdown; AID 686971; HT-1080 IDH1 knockdown viability, ATP luminescence, 48 h; Potency, µM (titrated, usually from 46.1 µM), usual class: cytotoxic; 360,000 tested, 2% active
#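 Cytotoxicity counter-line: IDH1KD HT-1080, 48 h, CellTiter-Glo. Curves classed by r2, magnitude and activity.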
# DT40 TDP1 no CPT: qHTS for Inhibitors of human tyrosyl-DNA phosphodiesterase 1 (TDP1): qHTS in cells in absence of CPT; DT40 Tdp1-/- hTDP1 cells, no CPT, ATP luminescence, 48 h; Potency, µM (highest dose often 46.2 µM), actives largely listed as inhibitors; 420,000 tested, 15% active; AID 686978, 2013; also: nearly all actives have a fitted effect of over 55% in size
#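 Growth kinetics read by CellTiter-Glo luminescence after ≥48 hr at 37 °C. Cells: DT40 Tdp1-/- stably carrying human TDP1, 400 per well, compound exposure in the absence of CPT (DMSO vehicle).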
# HT1080NT lethal: kills 2HG-producing HT-1080-NT fibrosarcoma cells. 360,000 tested, 1.6% active. HT-1080-NT fibrosarcoma viability, CellTiter-Glo ATP luminescence, 48 h. Potency, µM (top dose mostly 46.1 µM), actives largely listed as cytotoxic. AID 686970;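 also: NT is the 2HG producing partner of a matched IDH1 knockdown line; nearly all actives have a fitted effect of over 55% in size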
#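 Read-out is CellTiter-Glo luminescence after 10 minutes at room temperature, following 48 hours' compound treatment of HT-1080-NT cells (750 cells/well, RPMI, 5% FBS, 37 degrees C).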
# Hits are given with their value; i = inactive; ? = inconclusive; nt = no result given; [ ] = another dose, or the depositor's remark. Unless noted, calls follow the shape of the dose curve; as a rule, active = well fitted curve in the direction sought with a large enough effect; inconclusive = small, poorly fitted or top-dose-only effect, or another doubt; inactive = no such curve, though single readings can be large; an effect the other way counts as inactive or inconclusive.
SMILES,TDP1 cell CPT,IL1B secr inh,ELG1 repair inh,HT1080 IDH1KD tx,DT40 TDP1 no CPT,HT1080NT lethal
CN(C)CCCN(C(=O)c1ccc2c(c1)CCCC2)c1nc2cc3c(cc2s1)OCO3,?,-86,i,?,?,18µM
CN(C)c1nc(N(C)C)nc(N(C#N)Cc2ccc(Cl)cc2)n1,i,i,i,i,i,i
O=C(Nc1ccncc1)Nc1ccc(Cl)cc1,?,-94,?,i,?,i
CC(=O)Nc1ccc(/C=C2\Sc3ccccc3C2=O)cc1,i,i,i,i,i,i
Cc1ccccc1CNC(=O)c1ccc(CSc2nc3cccnc3n2Cc2ccccc2)cc1,?,nt,nt,nt,13µM,nt
CN(C(=O)CN1C(=O)/C(=C/c2ccccc2Cl)SC1=S)C1CCS(=O)(=O)C1 (stereo unspecified),16µM,?,i,i,?,i
CCN1CCN(c2nc(Nc3ccccc3)nc(N)c2[N+](=O)[O-])CC1,i,i,i,i,i,i
Cc1cc(C)n(CCC(=O)N2CCCC(N3CCN(c4cccc(Cl)c4)CC3)C2)n1 (stereo unspecified),?,i,i,i,?,i
CC(=O)NC1=C(N(C)C2CCS(=O)(=O)C2)C(=O)c2ccccc2C1=O (stereo unspecified),8.2µM,?,?,?,9.2µM,?
N#Cc1c(N)n(CCNC(=O)c2ccc(Cl)cc2)c2nc3ccccc3nc12,i,-58,?,i,?,i
O=C(CSc1nc(-c2ccccc2)nc2cc(=O)[nH]n12)Nc1ccccc1,i,nt,nt,nt,i,nt
COc1ccccc1Cc1c(-c2ccc(OC)c(OC)c2)nc2ccc(Br)cn12,18.4µM,i,nt,18.4µM,5.8µM,?
CCn1c(SCC(=O)N/N=C/c2c[nH]c3ccccc23)nnc1-c1ccc(C(C)(C)C)cc1,?,i,18µM,?,?,?
CCOc1ccc(NC(=O)CSC2=C(C#N)C(c3ccc4c(c3)OCO4)CC(=O)N2)cc1 (stereo unspecified),i,-55,?,?,i,i
CCN(CC)C(=O)/C(=C\c1cccc([N+](=O)[O-])c1)NC(=O)c1ccco1,i,i,i,i,i,i
COc1cc(/C=N/Nc2nc3ccccc3[nH]2)cc(Br)c1OCC(=O)N(C)C,?,?,?,i,18µM,i
CCc1nc(SCC(=O)c2ccc3c(c2)OCCO3)c2ccccc2n1,?,-63,?,?,?,?
CC(C)c1nc(NCCN2CCOCC2)c(C#N)c2c1COC(C)(C)C2,?,i,?,i,?,i
Cn1c(CCN2CCCC2)nc2cc(NC(=O)COc3ccc(Cl)cc3)ccc21,?,i,nt,i,16µM,i
CCC(C)Sc1cc(-c2nc3cc(C)ccn3c2NC2CCCCC2)ccc1OC (stereo unspecified),20.6µM,-80.7,?,?,20.6µM,20.6µM
COCCN1CCN(c2c3c(nc4cc(-c5cccc(F)c5)nn24)CCC3)CC1,?,i,?,i,23µM,i
O=C(NCc1ccccc1C(F)(F)F)C1CCC(=O)N(C2CC2)C1 (stereo unspecified),i,i,i,i,i,i
O=c1ccc(-c2nc3ccccc3n2Cc2ccccc2Cl)c[nH]1,i,i,?,i,?,i
COc1cccc(NC(=O)CCNS(=O)(=O)c2cccc3nonc23)c1,i,i,i,i,i,i
Cc1ccc(-n2c(-c3ccco3)nc3c(cnn3-c3ccc(C)cc3)c2=O)cc1,?,i,i,i,4.1µM,i
Cc1nn(Cc2ccccc2Cl)c2sc(C(=O)Nc3nccs3)cc12,i,i,i,i,?,i
CN(c1ccccc1)S(=O)(=O)c1cccc(NC(=O)COc2ccccc2)c1,?,i,?,i,?,i
